Only some compounds are listed: those with a hit (about 19% of all), similar ones and a draw of the others.
Chronic BCR inh: chronic active BCR signaling inhibition; ABC-DLBCL IkBa-CBG/CBR reporter, luminescence ratio, 4 h; Potency, µM (highest dose often 46.1 µM), most hits filed as inhibitors; 0.05% of 340,000 active; AID 493014; active = well fitted inhibition curve with a large enough effect in the signal ratio, with a control signal flat, not every such curve was filed as active; inconclusive = small, poorly fitted or top-dose-only effect, or effect the other way, or a change in a side signal; the % refers to the signal ratio
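TMD8 ABC-DLBCL cells carrying doxycycline-inducible green luciferase fused to IkappaBalpha plus unfused red luciferase were exposed to compounds (up to 46 uM) for 4 hrs at 37C. Activity came from the overlap-corrected green/red luminescence ratio.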
TDP1 cell CPT: DT40-hTDP1 cell growth loss with CPT. chicken DT40 Tdp1-/-;hTDP1 cells + 20 nM CPT, ATP luminescence, 48 h. Potency, µM (highest dose often 46.2 µM), hits mostly inhibitors. 12% of 420,000 active. AID 686979; also: nearly all actives have a fitted effect of over 55% in size
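Cell growth measured by CellTiter-Glo luminescence after a minimum 48 h, 37 C compound exposure with 20 nM CPT in Tdp1-knockout DT40 cells stably expressing hTDP1, seeded 400/well; qHTS titration format.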
TDP1 cell noCPT: qHTS for Inhibitors of human tyrosyl-DNA phosphodiesterase 1 (TDP1): qHTS in cells in absence of CPT. DT40 Tdp1-/- hTDP1 cells, no CPT, ATP luminescence, 48 h. Potency, µM (doses to about 46.2 µM), hits mostly inhibitors. 15% of 420,000 active. AID 686978, 2013; also: nearly all actives have a fitted effect of over 55% in size
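Growth of hTDP1-complemented DT40 Tdp1-knockout cells is measured by ATP luminescence after at least 48 hr compound exposure at 37 °C, with DMSO substituting for the 20 nM CPT used in the parallel screen.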
MCF10A rereplic: inducers of DNA re-replication in MCF 10A breast cells. MCF 10A DNA re-replication, Hoechst nuclear intensity, 48 h. Potency, µM (doses to about 46.1 µM), usual class: activators. 2.9% of 350,000 active; also: nearly all actives have a fitted effect of over 50% in size
IL1B secr inh: inhibitors of inflammasome signaling (IL-1 beta secretion); 4.7% of 360,000 active; THP-1 LPS/ATP IL-1B secretion, AlphaLISA, 16 h; stronger effect = lower value; activity change, % at 57.5 µM; in the data active = activity change below about -50%; inconclusive = mostly about -30% to -49%
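THP-1 cells pretreated 1 hr with compounds (up to 57.5 uM final), then stimulated with LPS (250 ng/mL final) plus ATP (1.25 mM final); secreted IL-1B measured by AlphaLISA after 16 hr, decreased signal indicating inhibition.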
SW480 rerep: DNA re-replication induction in SW480 cells; 1.8% of 340,000 active; Potency, µM (doses to about 46.1 µM), usual class: activators; SW480 DNA re-replication, Hoechst DNA content imaging, 48 h; also: nearly all actives have a fitted effect of over 55% in size
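Quantitative HTS format with DMSO vehicle controls; 48 hr drug incubation at 37 C, then 40 min Hoechst staining and scanning imager measurement at 405 nm excitation.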
Each line names hits and unclear results; the compound was inactive in the other large screens. Unless noted, calls follow the shape of the dose curve; as a rule, active = well fitted curve in the direction sought with a large enough effect; inconclusive = small, poorly fitted or top-dose-only effect, or another doubt; inactive = no such curve, though single readings can be large; an effect the other way counts as inactive or inconclusive.

Cc1nn(C)c(C)c1S(=O)(=O)N(CC(=O)NC1CCCCCC1)c1ccc(C(C)C)cc1	MCF10A rereplic 12µM
COC(=O)Cc1sc(-c2ccccn2)nc1-c1ccccc1	TDP1 cell CPT inconclusive, TDP1 cell noCPT 16.4µM
CCOc1ccc(C(=O)OCC(=O)Nc2ccc(SC(F)F)cc2)cc1OCC	Chronic BCR inh inconclusive, MCF10A rereplic inconclusive
CC[C@]12c3[nH]c4ccc(Cl)cc4c3CCN1C(=O)[C@@H](CC(=O)NC/C=C(\C)CCC=C(C)C)C[C@@H]2C(=O)N1CCN(C(=O)C2CC2)CC1	Chronic BCR inh inconclusive, TDP1 cell CPT inconclusive, TDP1 cell noCPT 20.6µM, MCF10A rereplic inconclusive, IL1B secr inh inconclusive, SW480 rerep inconclusive
CCOC(=O)Cn1nnnc1CN(Cc1ccccc1)Cc1cc2cc(CC)ccc2[nH]c1=O	TDP1 cell CPT 21µM, TDP1 cell noCPT inconclusive, MCF10A rereplic 10µM, IL1B secr inh -91, SW480 rerep inconclusive
O=C(Cc1ccc(Cl)cc1)N1CCN(c2ccccc2)CC1	SW480 rerep inconclusive

Screens: PubChem, National Center for Advancing Translational Sciences (NCATS)
